Data as given in the supplement of paper PMC9694430.

Key:
Assay in all cases: thermal shift delta Tm vs DMSO control; higher = stronger stabilization (binding)
Conditions in all cases: 12.5 µM; protein concentration 2 µM
LOC_OS01G01410-cb001 = system: LOC_OS01G01410-cb001
In short: (§1)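 Thermal shift values come from differential scanning fluorimetry on purified rice kinase domains made in E. coli, with melting temperatures obtained from Boltzmann fits. Samples of 19.5 μl held 2 μM kinase, 100 mM potassium phosphate pH 7.5, 150 mM NaCl, 10% glycerol, 5 × SYPRO Orange and compound in DMSO, and were heated from 25°C to 95°C at 0.05°C/s. Each shift is a triplicate mean relative to the DMSO-only protein sample.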

LOC_OS01G02750-cb003 = system: LOC_OS01G02750-cb003
In short: as §1

LOC_OS01G10900-cb004 = system: LOC_OS01G10900-cb004
In short: as §1

LOC_OS01G13800-cb001 = system: LOC_OS01G13800-cb001
In short: as §1

LOC_OS01G14860-cb001 = system: LOC_OS01G14860-cb001
In short: as §1

LOC_OS01G21960-cb002 = system: LOC_OS01G21960-cb002
In short: as §1

LOC_OS01G39600-cb002 = system: LOC_OS01G39600-cb002
In short: as §1

LOC_OS01G48390-cb002 = system: LOC_OS01G48390-cb002
In short: as §1

LOC_OS01G51400-cb002 = system: LOC_OS01G51400-cb002
In short: as §1

LOC_OS01G52050-cb004 = system: T1, LOC_OS01G52050-cb004
T1 sequence (whole entry): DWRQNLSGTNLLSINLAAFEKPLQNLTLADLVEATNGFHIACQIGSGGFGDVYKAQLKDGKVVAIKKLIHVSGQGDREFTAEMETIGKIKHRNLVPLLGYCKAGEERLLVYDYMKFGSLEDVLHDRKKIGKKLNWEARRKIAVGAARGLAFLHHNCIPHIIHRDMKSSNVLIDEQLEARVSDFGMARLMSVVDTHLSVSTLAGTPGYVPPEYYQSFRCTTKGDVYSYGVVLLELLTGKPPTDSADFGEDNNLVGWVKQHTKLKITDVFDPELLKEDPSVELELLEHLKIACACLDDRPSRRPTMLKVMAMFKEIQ
In short: as §1

LOC_OS01G57100-cb003 = system: LOC_OS01G57100-cb003
In short: as §1

LOC_OS01G60330-cb001 = system: LOC_OS01G60330-cb001
In short: as §1

LOC_OS01G60700-cb002 = system: LOC_OS01G60700-cb002
In short: as §1

LOC_OS01G63280-cb003 = system: LOC_OS01G63280-cb003
In short: as §1

LOC_OS01G67340-cb003 = system: LOC_OS01G67340-cb003
In short: as §1

LOC_OS01G70970-cb002 = system: LOC_OS01G70970-cb002
In short: as §1

LOC_OS02G07810-cb001 = system: LOC_OS02G07810-cb001
In short: as §1

LOC_OS02G08530-cb003 = system: LOC_OS02G08530-cb003
In short: as §1

LOC_OS02G14120-cb001 = system: LOC_OS02G14120-cb001
In short: as §1

LOC_OS02G17970-cb001 = system: LOC_OS02G17970-cb001
In short: as §1
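Further: purified Escherichia coli-expressed rice kinase domain construct.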

| SMILES | thermal shift delta Tm (LOC_OS01G01410-cb001) | thermal shift delta Tm (LOC_OS01G02750-cb003) | thermal shift delta Tm (LOC_OS01G10900-cb004) | thermal shift delta Tm (LOC_OS01G13800-cb001) | thermal shift delta Tm (LOC_OS01G14860-cb001) | thermal shift delta Tm (LOC_OS01G21960-cb002) | thermal shift delta Tm (LOC_OS01G39600-cb002) | thermal shift delta Tm (LOC_OS01G48390-cb002) | thermal shift delta Tm (LOC_OS01G51400-cb002) | thermal shift delta Tm (LOC_OS01G52050-cb004) | thermal shift delta Tm (LOC_OS01G57100-cb003) | thermal shift delta Tm (LOC_OS01G60330-cb001) | thermal shift delta Tm (LOC_OS01G60700-cb002) | thermal shift delta Tm (LOC_OS01G63280-cb003) | thermal shift delta Tm (LOC_OS01G67340-cb003) | thermal shift delta Tm (LOC_OS01G70970-cb002) | thermal shift delta Tm (LOC_OS02G07810-cb001) | thermal shift delta Tm (LOC_OS02G08530-cb003) | thermal shift delta Tm (LOC_OS02G14120-cb001) | thermal shift delta Tm (LOC_OS02G17970-cb001) |
| --- | --- | --- | --- | --- | --- | --- | --- | --- | --- | --- | --- | --- | --- | --- | --- | --- | --- | --- | --- | --- |
| CCn1c(-c2nonc2N)nc2cnc(Oc3cccc(NC(=O)c4ccc(OCCN5CCOCC5)cc4)c3)cc21 | 0.15 °C | 1.24 °C | 1.47 °C | 0.89 °C | 6.06 °C | 0.9 °C | 0.75 °C | 1.02 °C | 0.31 °C | 0.93 °C | 0.1 °C | 1.01 °C | 1.61 °C | 0.37 °C | 1.07 °C | 0.14 °C | 0.95 °C | 1.19 °C | -0.13 °C | 1.79 °C |
| CO[C@H]1CC[C@H](N2C(=O)CNc3ncc(-c4ccc(C(C)(C)O)nc4)nc32)CC1 | 0.1 °C | -0.2 °C | -0.9 °C | 0.15 °C | 0.82 °C | 1.01 °C | -1.7 °C | -0.27 °C | 0.12 °C | -1.81 °C | -0.57 °C | 0.72 °C | 0.21 °C | -0.43 °C | 0.09 °C | -0.05 °C | -0.1 °C | 0.65 °C | -1.04 °C | -0.48 °C |
| C[C@H]1[C@H](C)CC[C@]2(C(=O)O)CC[C@]3(C)C(=CC[C@@H]4[C@@]5(C)C[C@@H](O)[C@H](O)[C@@](C)(CO)[C@@H]5CC[C@]43C)[C@H]12 [Asiatic Acid] | 0.45 °C | -0.18 °C | 0.15 °C | 1.17 °C | 0.23 °C | 0.75 °C | 0.1 °C | 0.45 °C | 0.17 °C | 0.2 °C | 2.35 °C | 0.45 °C | 0.54 °C | -0.01 °C | 0.72 °C | 0.06 °C | 0.83 °C | 0.74 °C | 0.58 °C | 0.33 °C |
| CC1(C)OCCn2c1nc1c(N3CCOCC3)nc(-c3cnc(N)nc3)nc12 | 2.4 °C | 0.54 °C | 1.05 °C | 0.07 °C | 0.3 °C | 1.06 °C | 0.85 °C | 0.14 °C | 0.12 °C | 0.62 °C | -0.05 °C | 5.04 °C | 0.81 °C | -0.02 °C | 0.53 °C | 1.29 °C | 0.49 °C | 1.45 °C | 0.72 °C | 0.78 °C |
| CNC(=O)c1cc(Oc2ccc(NC(=O)Nc3cc(C(C)(C)C)nn3-c3ccc4ncccc4c3)c(F)c2)ccn1 [Rebastinib (DCC-2036)] | 1.21 °C | 0.84 °C | 0.98 °C | 0.38 °C | 7.66 °C | 1.31 °C | 0.57 °C | 1.3 °C | 0.47 °C | 1.95 °C | 2.72 °C | 1.36 °C | 0.84 °C | 11.5 °C | 0.32 °C | 3.62 °C | 1.36 °C | 2.28 °C | 8.15 °C | 1.32 °C |
| COc1cc(Nc2ncc(F)c(Nc3ccc4c(n3)NC(=O)C(C)(C)O4)n2)cc(OC)c1OC [R406 (free base)] | 0.61 °C | 1.68 °C | 0.13 °C | 0.48 °C | 5.16 °C | 4.15 °C | 5.87 °C | 0.31 °C | 0.55 °C | 8.56 °C | 5.12 °C | 8.58 °C | 0.44 °C | 0.7 °C | 1 °C | 3.16 °C | 2.03 °C | 4.18 °C | 13 °C | 0.86 °C |
| CCCCCCCCCCCCCCCCn1cc[n+](Cc2ccccc2)c1C | -2.01 °C | -7.84 °C | -4.55 °C | -6.34 °C | -18.6 °C | -3.32 °C | -5.39 °C | -5.85 °C | -9.26 °C | -3.57 °C | -6.09 °C | 0.5 °C | -2.72 °C | -7.84 °C | -1.74 °C | -4.15 °C | -4.78 °C | -0.96 °C | -1.51 °C | -2.91 °C |
| COc1cc(OC)c(/C=C/S(=O)(=O)Cc2ccc(OC)c(NCC(=O)O)c2)c(OC)c1 | 0.51 °C | 1.22 °C | 0.58 °C | 0.83 °C | 0.27 °C | 0.96 °C | -0.03 °C | 0.33 °C | 0.1 °C | 0.51 °C | 0.72 °C | 0.72 °C | 1.27 °C | 0.67 °C | -0.23 °C | -0.1 °C | 1.48 °C | 0.79 °C | 0.49 °C | 0.94 °C |
| Cc1cc(Nc2ncnc3ccc(-c4ccc(CNCCS(C)(=O)=O)o4)cc23)ccc1Oc1ccn2ncnc2c1 [HER2-Inhibitor-1] | 1.34 °C | 2.06 °C | 3.1 °C | 0.55 °C | 2.31 °C | 1.18 °C | 3.89 °C | 0.83 °C | 0.03 °C | 1.36 °C | 2.52 °C | 0.97 °C | 1.31 °C | 1.08 °C | 0.71 °C | 0.3 °C | 0.98 °C | 2.32 °C | 2.21 °C | 1.79 °C |
| CN1CCN(Cc2ccc(-c3cnc4[nH]cc(-c5ccc6[nH]ccc6c5)c4c3)cc2)CC1 | 3.79 °C | 5.34 °C | 4.45 °C | -0.19 °C | 4.87 °C | 4.44 °C | 9 °C | 3.1 °C | 0.11 °C | 9.93 °C | 2.72 °C | 5.96 °C | 2.47 °C | 7.33 °C | 7.26 °C | 10.2 °C | 1.34 °C | 5.47 °C | 10.8 °C | 0.97 °C |
| CC1Oc2cc(cnc2N)-c2c(nn(C)c2C#N)CN(C)C(=O)c2ccc(F)cc21 (stereo not given) | 0.52 °C | 1.64 °C | 0.21 °C | -0.23 °C | 0.3 °C | -0.18 °C | -0.18 °C | 2.07 °C | 0.44 °C | 0.41 °C | 3.37 °C | 0.4 °C | 0.4 °C | 0.16 °C | 0.4 °C | 0.35 °C | -0.27 °C | 2.75 °C | 6.77 °C | 0.31 °C |
| Cc1nc(-c2cn3c(n2)-c2ccc(-c4cnn(C(C)(C)C(N)=O)c4)cc2OCC3)n(C(C)C)n1 [Taselisib (GDC 0032)] | 2.11 °C | -0.1 °C | 0.24 °C | 0.32 °C | -0.05 °C | 0.03 °C | -0.05 °C | 0.45 °C | 0.03 °C | 0.13 °C | 0.43 °C | 0.33 °C | 0.46 °C | 0.16 °C | 0.07 °C | 0.23 °C | 0.07 °C | 0.84 °C | 0.27 °C | 0.09 °C |
| N#Cc1cnc(Nc2cc(NC[C@H]3CNCCO3)c(C(F)(F)F)cn2)cn1 | 0.36 °C | 2.89 °C | 0.47 °C | -0.18 °C | 2.93 °C | 0.6 °C | 0.93 °C | 2.58 °C | 0.75 °C | 5.23 °C | 0.46 °C | 1.05 °C | 1.23 °C | 0.31 °C | 0.67 °C | 1.58 °C | 0.2 °C | 0.87 °C | 2.96 °C | 0.44 °C |
